According to the supplement of paper PMC11417369:
± gives the standard deviation of the averaged measurements. In all, about 25,000 sequences were measured (“ln(normalized median fluorescence intensity)”: median about 7.9, highest 2% from about 11 on). The entries come from a sample that favours the highest values as a whole.

Tested on: PfAP2-I AP2 domain 3 (GST-tagged)
Assay: gcPBM binding intensity (ln(normalized median fluorescence intensity)); higher = stronger DNA binding
In short: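 Binding intensity values are the highest Masliner-normalised natural-log median intensity among replicate spots of either probe orientation. The binding step lasted 1 h in 1× PBS with 1% milk, 0.2 mg/ml BSA, 0.5% salmon testes DNA and 0.03% Triton X-100, using GST-tagged P. falciparum DNA-binding domains expressed in E. coli on an Agilent 4 × 180k array of primer-extended double-stranded 36-bp intergenic genomic probes plus negative controls. Alexa488 anti-GST antibody and a 488 nm scan detected bound protein.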

Sequence	gcPBM binding intensity (ln)
TTTTTTAAATTGGTAGTGCAATATGATTGAACAAAA [GTGCAC_site9715]	10.9 ± 0.79
TACATATTTAAATACTGTACTCAAAAGAATTGTGCA [XGTACX_site2250]	8.11 ± 0.11
AATATATTTTTTTTTTGTACATATTGTAAAATAATA [XGTACX_site6805]	7.83 ± 0.22
ATTATTATTAATCTTGTGCACATATATTTTAATTAG	10.6 ± 0.23
TTTCTTTTTAAATAGGTGCATATTTTTATAAATATA	9.95 ± 0.42
AAATATAAGAAAAAGGTGCTTTTTTTTTTTTTTTTT [GTGCAC_site9700]	9.79
TTAAAAAAGTAATTAACACACAATAATGTAATGCAT [CACACA_site4176]	8.18 ± 0.55
TTACATACAATTGGTGTGCACATATATATATATATA	10.29 ± 0.049
AAATATTTGTGTGGTTGTACTATAATGATAAAAATA [XGTACX_site7703]	8.14 ± 0.42
TTTTTCATTTAGCTTTTACACACTATATATTATTGA [CACACA_site7888]	7.94 ± 0.86
ATTTATAATATTCAAGTGCATATATATTTTTTACTT	9.57 ± 0.14
AATACAATAAAATAGTGTACATATATATTATGTATA [XGTACX_site8258]	7.63 ± 0.27
ATTTAATATCACAATATATTTTTTACCCTTATCAGC [CACACA_negctrl_site491]	7.59 ± 0.76
TAGTTCTTTTAATTTAGTATTATACAATATTGGAAA [CACACA_negctrl_site521]	7.49 ± 0.47
ATTGTCAAAACACGCACACACATATACATAATAACA [CACACA_site1742]	8.2 ± 0.37
ATTTTTTTTTTTTTTTTGGGGGGGTATACTTTTAAA [CACACA_negctrl_site1020]	11.6 ± 0.4
AAAGTATATAGGATACGTACATACATAAATAAATAA [XGTACX_site8216]	7.84 ± 0.73
ATGAATAAATGAACATGTACATATATATATATATTA [XGTACX_site5005]	7.76 ± 0.47
TACTTCATATAATTAGCACACAATAATTTCTCATTT [CACACA_site2872]	8.31 ± 0.45
TAAATATATTAAGCTTGTACATGAAAAAAAAAAAAA [XGTACX_site3264]	8.1 ± 0.59
TTTTTATATGCGTATTGTACATTATACATATATATA [XGTACX_site6786]	7.97 ± 0.38

Sequence	gcPBM binding intensity (ln)
TATTTATAAATGAACACACACGCAATTTGAATCGAA [CACACA_site3371]	8.04 ± 0.46
CAGGTGCACTATATTACACACGCTTCTTTTTTTTTA [CACACA_site2069]	11.7 ± 0.59
ATATATATTATATATAGTACTTTTTTGCGCAAATAT [XGTACX_site6849]	8.08 ± 0.44
TAATATAAAGAAATATCAATAATTTGGGCAAATGCC [GTGCAC_negctrl_site621]	7.53 ± 0.45
AAAATTGTGCTTTCACGGACACAAGATCGAAATAGA [XGTACX_site4068]	8.62 ± 0.16
TATATAAATTAACCAGTGCATTATTTGGAAATTATT	11.1 ± 0.59
TTAATAATTAATTATAGTACACATTTATATTAATAA [XGTACX_site190]	7.915 ± 0.064
TAATATAATATATGCACACAAATATGTATTTATGTG [CACACA_site5210]	9.14 ± 0.014
AATTGTGCATTATATTGTACACGTGTTGTATATATT [XGTACX_site975]	11.1 ± 0.4
TAAAAAATAAAATACACACACATATATATATATATA [CACACA_site1323]	9.33 ± 0.2
AATCTAATATAATGCACACATAAAAAAAAATCAAAC [CACACA_site3633]	11.1 ± 0.94
AAACAAAGGGAACATGTGCACTTACAAAAAAAAAGA	9.78 ± 0.28
ATATATTTTTAAAAAAATTAAGAATTTTACATCTCC [CACACA_negctrl_site1450]	7.59 ± 0.65
TGCTATATAATATGAGCACACATAAGATTTGGTGTT [CACACA_site8148]	8.05 ± 0.6
ATATATATATATATTGTGCACAAAAAAAAATAAGCA	11.2 ± 0.15
ATGTATATTTTTATGTGTACGTAATAAAACATAATA [XGTACX_site7777]	8.33 ± 0.27
AAATAAATACATAATACATGCATATTTAATATATAG [TGCATGCA_site135]	7.93 ± 0.25
TATACGTATTACAGAGTGCAATAAACAGTATATATT	10.9 ± 0.66
ATAATTTCATAATACGTGCACATAATATATAAAAAA	11.385 ± 0.007
AAATGAATATTCATAGTGCAATATATAAATGAAAAT	11 ± 0.38
AAAAATATAATATAATGTACACAAAAAAAAAAAATC [XGTACX_site1427]	7.93 ± 0.52

Sequence	gcPBM binding intensity (ln)
CACCCTTTACACAAGGTGCATACTTTATTATATTTT [GTGCAC_site9778]	9.305 ± 0.049
TAGAACAAATAAAACACACACATATATATATATATG [CACACA_site2768]	8.06 ± 0.41
TTCATTAAATAGAACAAAATAATAATATAACAACAA [GTGCAC_negctrl_site116]	7.74 ± 0.53
TATTAAAGCACCCATGCACACACACTAAGGAAAAGA [CACACA_site7961]	11.6 ± 0.71
AAAAATACAATTTTCTTGCACTTTGTTGCATTGTAA	9.79 ± 0.32
AACATATTGGATTTAGTGCACATATATATCATAATA	11.5 ± 0.29
GAAAAATTAAAAATAACACACACATATATATATTTA [CACACA_site8896]	7.56 ± 0.4
TAATTAAAAAATAAAAAAAAAAAAAATTAAAACAAA [CACACA_negctrl_site500]	7.2 ± 0.58
ATATATATATATTTTACACACAATGGAGAAAAAAAT [CACACA_site644]	9.01 ± 0.092
TCTTTCAATATTAATGCATGTTAATAATAAATTTTA [TGCATGCA_site448]	7.96 ± 0.57
TAAACAAATAAATATTGTACATTTTTTCCTTTTAAT [XGTACX_site5594]	7.38 ± 0.39
TTTCAATTTATCAGTGTGCACAAAAATAAAATAAAA	10.88 ± 0.028
TTTTCATATTATAGTGCACACAAAAATATATATATG [CACACA_site8929]	11.5 ± 0.47
TATATATATATTTATACACACATTAGTGTAGACATG [CACACA_site8964]	8.915 ± 0.021
TGAATATTTCTATATACACACATATAAATATAAATA [CACACA_site7593]	7.55 ± 0.31
TTAAAAGTAAGCAAAGTGCATATAACAAAAGTAAAG	10.01 ± 0.092
TAATGGTGTTCATGTGGTACACTTTATAAATTGGCA [XGTACX_site729]	7.9 ± 0.47
AAGGAAAATTTTTGGTGTACACAAAAAAATCCAAAA [XGTACX_site3596]	8.46 ± 0.057
ATATTATATCTAATCGTGCACAACTGTACATTTGTC	10.5 ± 0.12
